FMDV inh: blocks foot and mouth disease virus. hit rate 1.2% among 410,000. FMDV antiviral cell-based qHTS. AID 1159524. Potency, µM (series often up to 57.9 µM), for the others: top-dose activity change, negative = inhibition, actives largely listed as inhibitors; calls by dose curve; tested in HEK293T cells; also: read-out not given here; nearly all actives have a fitted effect of over 45% in size
Sm TGR inh: inhibitors of Schistosoma mansoni thioredoxin glutathione reductase; Q962Y6; purified TGR, DTNB reduction, TNB absorbance 405 nm; Potency, µM (doses to about 114 µM), for the others: at the top dose activity change, negative = inhibition, hits mostly inhibitors; hit rate 3% among 360,000; AID 485364; also: nearly all actives have a fitted effect of over 60% in size
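First, TGR (20 nM dispensed) and NADPH were mixed with compound. Second, a 15 min room-temperature incubation followed. Third, further NADPH and then DTNB were added to start the reaction. Finally, TNB absorbance was monitored kinetically.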
AmpC detergent: AmpC beta-lactamase inhibition with detergent present; hit rate 0.041% among 370,000; Potency, µM (highest dose often 114 µM), without a hit: top-dose activity change, negative = inhibition, most hits filed as inhibitors; AmpC hydrolysis of nitrocefin, absorbance 480 nm, 0.01% Triton;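 also: 0% = no-compound wells and -100% = no-enzyme wells; nearly all actives have a fitted effect of over 25% in size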
Target sequence (P00811 whole entry, looked up): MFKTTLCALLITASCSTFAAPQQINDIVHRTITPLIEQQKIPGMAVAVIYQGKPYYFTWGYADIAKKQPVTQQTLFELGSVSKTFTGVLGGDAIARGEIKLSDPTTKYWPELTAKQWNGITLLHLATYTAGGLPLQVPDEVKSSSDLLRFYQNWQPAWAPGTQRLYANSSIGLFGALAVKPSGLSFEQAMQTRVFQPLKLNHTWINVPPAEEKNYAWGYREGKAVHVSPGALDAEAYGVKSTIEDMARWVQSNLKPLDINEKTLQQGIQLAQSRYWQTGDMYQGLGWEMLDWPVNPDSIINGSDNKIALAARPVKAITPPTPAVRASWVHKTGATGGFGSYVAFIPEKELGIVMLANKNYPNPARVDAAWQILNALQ
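AmpC (5.3 nM in the dispensed reagent) in 20 mM phosphate pH 7.0 with 0.01% (detergent screen) or 0.0001% Triton X-100 was preincubated with compounds for 15 min at room temperature. Nitrocefin was then added from an 800 uM solution, and hydrolysis was followed at 480 nm.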
AmpC inh no detg: inhibitors of E. coli AmpC beta-lactamase without detergent; P00811; AmpC nitrocefin hydrolysis, absorbance 480 nm, 0.0001% Triton; Potency, µM (series often up to 57.1 µM), for inactives: top-dose activity change, negative = inhibition, actives largely listed as inhibitors; hit rate 0.52% among 330,000; AID 485341;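 also: plate controls were no compound for no effect and no enzyme for full effect; nearly all actives have a fitted effect of over 20% in size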
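20 mM phosphate pH 7.0 + 0.01% (detergent screen) or 0.0001% Triton X-100; 5.3 nM AmpC reagent; cpd preinc 15 min RT; nitrocefin (800 uM stock) to start; A480 q20 s × 4 min; Activity was normalised to no-enzyme and no-compound control wells.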
AMA1 RON2 block: disrupts binding of P. falciparum AMA1 to RON2 | AlphaScreen AMA1-biotinylated RON2 peptide binding | Potency, µM (highest dose often 58.2 µM), inactives show at the top dose activity change, negative = inhibition, actives largely listed as inhibitors | hit rate 0.2% among 360,000;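 also: 0% = vehicle wells and -100% = peptide control; nearly all actives have a fitted effect of over 45% in size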
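AMA1 (3D7) with his tag at 25 nM final met compounds first, then biotinylated RON2 peptide at 25 nM; detection used donor plus acceptor beads, 10 µg/mL apiece, read by AlphaScreen after 30 min at room temperature.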
The depositor's hits bear a star; ? = inconclusive; · = not tested or not shown; [ ] = remark or other dose. The list is not random: actives were taken first. Their share in the collection is about 4.1%. Unless noted, calls follow the shape of the dose curve; as a rule, active = well fitted curve in the direction sought with a large enough effect; inconclusive = small, poorly fitted or top-dose-only effect, or another doubt; inactive = no such curve, though single readings can be large; an effect the other way counts as inactive or inconclusive. Unless noted, % is scaled to controls: 0 for no effect and ±100 for the full control effect; potency is read from the fitted curve at half-maximal effect.

SMILES	FMDV inh	Sm TGR inh	AmpC detergent	AmpC inh no detg	AMA1 RON2 block
CC(=O)N[C@@H](C)C(=O)NCC1Cc2cc(C)cc(-c3cnccn3)c2O1 (some centres undefined)	-10%	·	·	·	·
Oc1cc2c(cc1CN1CCN(c3ccc(F)cc3)CC1)OCO2	-27%	2.5µM*	?	-18%	32µM*
O=C(/C=C/c1c(F)cccc1Cl)c1ccc(O)cc1	12%	40µM*	2%	-42%	-7%
Cc1ccc(-n2c(Cl)c(Cl)nc(Cl)c2=O)cc1	7.1µM*	0.79µM*	?	-3%	-2%
N#CCCN1CCN(S(=O)(=O)c2ccc(S(=O)(=O)NCc3ccccc3)cc2)CC1	8%	0%	?	10µM*	-1%
O=C1C(=Cc2ccc(Br)o2)C(=O)c2ccccc21	-9%	11µM*	?	-16%	-14%
CCN(CCCNC(=O)CSc1cc(=O)n(CC)c2ccccc12)c1ccccc1	-27%	0%	-4%	·	·
Cc1ccc(-c2nc(CS(=O)CC(=O)NCc3ccc4c(c3)OCO4)c(C)o2)cc1 (centres undefined)	-11%	22µM*	-13%	23%	9%
COc1ccccc1NC(=O)c1c(NCc2ccc(C)o2)sc2c1CCCCC2	-17%	2µM*	2%	·	·
CCc1ccc(NC(=O)c2cnc3scc(C)n3c2=O)cc1	31%	-1%	?	35µM*	12%
COc1ccc2c(c1)c1ccccc1n2C	47%	-3%	8%	-1%	53%
CCOc1ccccc1/C=N/NC(=O)c1cccc(S(=O)(=O)N(CC)CC)c1	0%	-1%	-15%	-47%	15%
CCCC12CN3CC(CCC)(CN(C1)C3c1ccccc1)C2=O (centres undefined)	-24%	13%	1%	·	·
Cn1c(=O)c2c(nc(Oc3ccc(F)cc3)n2Cc2ccc(F)cc2)n(C)c1=O	0%	20%	6%	·	·
COc1ccc(Cl)cc1NC(=O)CN(C)S(=O)(=O)c1ccc2c(c1)CCCN2C(C)=O	?	-1%	5%	·	·
O=C(Nc1ccccc1)C1Cc2ccccc2CN1C(=O)c1ccco1 (centres undefined)	63%	40µM*	0%	-28%	9%
COc1ccc(C)cc1NC(=O)CSc1ccc(-c2ccccn2)nn1	?	-8%	-8%	-1%	20µM*
O=C(NCCc1c[nH]c2ccccc12)/C(=C\c1cccnc1)NC(=O)c1ccccc1Br	3.5µM*	-7%	0%	-3%	8%
O=C(CSc1ccc(-c2cccnc2)nn1)c1ccc([N+](=O)[O-])cc1	-17%	-15%	3%	-30%	58%
CCNc1ncc2nc(-c3ccc(F)cc3)c(=O)n(CCC#N)c2n1	-2%	·	·	·	·
COc1ccccc1CN1C[C@@H]2C[C@@H](c3ccccc3C)N3CCC[C@@]23C1=O	15%	-3%	6%	59%	-6%
CC(=O)Nc1ccc(Nc2nc(C)c([N+](=O)[O-])c(Nc3ccccc3)n2)cc1	?	-6%	?	-5%	-3%
CC(C)Cn1c([N+](=O)[O-])nc2c1c(=O)[nH]c(=O)n2C	28µM*	22µM*	-1%	2%	2%
COc1ccc(NC2CC(=O)N(c3cccc(C)c3)C2=O)cc1 (centres undefined)	49%	35µM*	-8%	-30%	6%
CC1CCN(C(=O)c2ccc3c(c2)N(Cc2ccccc2)C(=O)c2ccccc2S3(=O)=O)CC1	27%	2%	3%	·	·
SMILES	FMDV inh	Sm TGR inh	AmpC detergent	AmpC inh no detg	AMA1 RON2 block
COc1ccc(Nc2ncnc3c2cnn3-c2cc(Cl)ccc2C)cc1OC	-8%	-1%	7%	·	·
Cc1ccc(C)c(S(=O)(=O)N2CCN(C(=O)/C=C/c3ccco3)CC2)c1	-22%	4µM*	-4%	29%	-2%
O=C(/C=C/c1ccco1)Nc1ccccc1N1CCCC1	-8%	40µM*	-5%	-12%	-16%
CCOc1ccc(C(c2c(O)nc(SC)n(C)c2=O)c2c(O)nc(SC)n(C)c2=O)cc1	-16%	16µM*	3%	-29%	28%
NC(=O)c1ccsc1NC(=O)COC(=O)COc1ccccc1[N+](=O)[O-]	-18%	4%	56µM*	-43%	17%
CN1CCN(C2=C(NS(=O)(=O)c3cccs3)C(=O)c3ccccc3C2=O)CC1	-12%	-33%	3%	-12%	-17%
COc1cccc(C(=O)Nc2ccc(C(=O)OCc3cc(=O)n4cc(C)sc4n3)cc2)c1	40%	-11%	-5%	·	·
Cc1cccc(C(=O)OC(C)C(=O)Nc2ccc(S(=O)(=O)N3CCCC3)cc2)c1O (centres undefined)	-20%	2%	-3%	-9%	-16%
Cn1nnnc1Sc1ncnc2scc(-c3cccc(C(F)(F)F)c3)c12	22µM*	·	·	-22%	·
COc1cc(C2C3=C(CCCC3=O)Nc3ccc4ncccc4c32)ccc1O (centres undefined)	25%	-8%	-1%	-33%	-6%
C/C=C(\C)C(=O)N[C@@H](C)CN1C2=NC[C@H](C(C)C)N2C[C@H]1Cc1ccc(OC)cc1	-9%	5.6µM*	-1%	53%	-2%
CCc1nnc2n1N=C(c1ccc(Cl)cc1)CS2	?	1%	-7%	0%	-6%
C=CCn1c(O)c(C(CC)=Nc2ccc3c(c2)CCC3)c(=O)[nH]c1=O	?	-1%	2%	-17%	-28%
COC(=O)c1c(NC(=O)/C=C/C(=O)O)sc(C)c1-c1ccc(C)c(C)c1	?	-4%	?	-17%	0%
COc1ccc(CCNC(=O)c2cnc3ccc(C)cn3c2=O)cc1OC	-24%	16%	18%	·	·
CC(=O)NN1C(=O)/C(=C/c2ccc(Br)o2)SC1=S	?	25µM*	-14%	-17%	32µM*
Cc1nc(N)sc1C(=O)N1N=N1	6%	2.5µM*	9%	-16%	28%
Cc1cc(=O)n2nc(N(C)CC(=O)NCc3cccc(Br)c3)sc2n1	-20%	2%	19%	·	·
O=C(NCCc1cn2ccccc2n1)c1cc(COc2c(F)cccc2F)on1	?	40µM*	-12%	-31%	-12%
COc1ccccc1-c1ccnc(-n2ncc(C(=O)NC(C)(C)CO)c2C2CC2)n1	26%	·	·	·	·
COC(=O)CN1C(=O)C(O)(CC(=O)c2ccc(Cl)cc2)c2ccccc21 (centres undefined)	-9%	?	?	4%	-3%
COc1ccc(CCNc2nc(SCc3ccc(F)cc3)nc3ccccc23)cc1OC	?	3%	18%	·	·
COc1ccccc1N1CCN(C2CC(=O)N(c3cccc(Br)c3)C2=O)CC1 (centres undefined)	-3%	45µM*	-4%	52%	0%
CCC(=O)N1c2ccccc2NC2=C(C(=O)CC(c3ccco3)C2)C1c1ccco1 (centres undefined)	14%	?	9%	-38%	8%
